Compounds without any hit were thinned out: in the full panel of roughly 83,000, 20% have a hit.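 Compound tested at a single concentration for 48 hours in 96-well plates; a percent growth value below 10 was scored as active.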 Values without a mark were called inactive. The source made the active and inactive calls.

We go through eight compounds from PubChem BioAssay (NCI).

Test in all cases: NCI-60 one-dose screen, 48 h (100 = growth as untreated, 0 = no growth, -100 = all killed)
The test system of one test is SR leukemia. To be noted: 10 µM unless noted.
The next test relates to RPMI-8226 leukemia. Particulars: 10 µM unless noted.
The test system of another test is OVCAR-8 ovarian. Particulars: 10 µM unless noted.
The subject of a further test is OVCAR-5 ovarian. To be noted: 10 µM unless noted.
A further test has as its system OVCAR-4 ovarian. To be noted: 10 µM unless noted.
The next test concerns SK-OV-3 ovarian. Particulars: 10 µM unless noted.
For a further test, the system named is IGROV1 ovarian. Particulars: 10 µM unless noted.
The next test deals with OVCAR-3 ovarian. To be noted: 10 µM unless noted.
The subject of the next test is NCI/ADR-RES ovarian. Particulars: 10 µM unless noted.
Another test has as its system T-47D breast. Particulars: 10 µM unless noted.
The next test concerns BT-549 breast. To be noted: 10 µM unless noted.
The test system of another test is MDA-MB-435 melanoma. Particulars: 10 µM unless noted.
For a further test, the system named is SW-620 colon. Particulars: 10 µM unless noted.
The next test relates to MCF7 breast. Particulars: 10 µM unless noted.
A further test relates to HCT-116 colon. To be noted: 10 µM unless noted.
Another test relates to KM12 colon. Particulars: 10 µM unless noted.
The test system of a further test is HCC-2998 colon. To be noted: 10 µM.

With `CC[C@@H]1C(=O)N(C)c2cnc(Nc3ccc(C(=O)NC4CCC(N5CCN(CC6CC6)CC5)CC4)cc3OC)nc2N1C(C)C` (stereo partly drawn), the growth in the test on SR leukemia is -11.5% (active); in the test on RPMI-8226 leukemia it was -42.8% (active); in the test on OVCAR-8 ovarian it was 1.34% (active); in the test on OVCAR-5 ovarian, 22.5%; with OVCAR-4 ovarian, 24.8%; in the test with SK-OV-3 ovarian, -68.8% (active). Moreover, the growth in the test on IGROV1 ovarian is -18.5% (active); with OVCAR-3 ovarian it was -13.8% (active); in the test with NCI/ADR-RES ovarian, 25.8%; with T-47D breast, 7.48% (active); with BT-549 breast it was 18.3%; in the test on MDA-MB-435 melanoma it was -29.6% (active). Also, the growth was 12.2% in the test on SW-620 colon, -24% (active) in the test on MCF7 breast, -6.9% (active) in the test on HCT-116 colon and 4.24% (active) in the test on KM12 colon.

On to `O=c1[nH]c([C@@H]2CCCN2)nc2c1oc1ccc(Cl)cc12`, for which the growth is 34.1% with SR leukemia; 86.6% in the test on RPMI-8226 leukemia; 72.9% in the test on OVCAR-8 ovarian; 49.8% in the test with OVCAR-5 ovarian; 84.5% with OVCAR-4 ovarian; 24% in the test on SK-OV-3 ovarian. Further, the growth was 81.3% in the test with IGROV1 ovarian; 65% in the test with OVCAR-3 ovarian; 82.9% in the test with NCI/ADR-RES ovarian; 56.4% with T-47D breast; 58.5% in the test with BT-549 breast; 73.3% in the test on MDA-MB-435 melanoma. The growth in the test on SW-620 colon was 22.7%; in the test with MCF7 breast, 49.2%; with HCT-116 colon it was 33.6%; in the test with KM12 colon, 31.6%.

Turning to `CN1CCN(CCOc2cc(OC3CCOCC3)c3c(Nc4c(Cl)ccc5c4OCO5)ncnc3c2)CC1`, the growth was 38.7% with SR leukemia; 95.1% in the test with RPMI-8226 leukemia; 55.6% with OVCAR-8 ovarian; 29.1% in the test on OVCAR-5 ovarian; 95.8% with OVCAR-4 ovarian; -14.6% (active) with SK-OV-3 ovarian. For the same compound, the growth is -15.6% (active) in the test with IGROV1 ovarian; 59.3% with OVCAR-3 ovarian; 60.7% in the test with NCI/ADR-RES ovarian; -14.3% (active) with T-47D breast; 89.2% with BT-549 breast; 98.3% with MDA-MB-435 melanoma. Also, the growth is 110% in the test on SW-620 colon, 62.8% in the test with MCF7 breast, 90.7% in the test on HCC-2998 colon and 17.1% with KM12 colon.

For the compound `CCCNC(=O)c1cn2ncnc(Nc3cc(C(=O)NC4CC4)ccc3C)c2c1C`, the growth in the test with SR leukemia is 73.6%; with RPMI-8226 leukemia, 75.9%; in the test on OVCAR-8 ovarian, 77.8%; in the test on OVCAR-5 ovarian, 17.6%; in the test on OVCAR-4 ovarian it was 92.1%; in the test with SK-OV-3 ovarian, 70.5%. The growth with IGROV1 ovarian is 42.4%; with OVCAR-3 ovarian, 103%; with NCI/ADR-RES ovarian, 66.9%; in the test with T-47D breast, 65.3%; in the test with BT-549 breast, 103%; in the test with MDA-MB-435 melanoma, 89.9%. The growth is 39% with SW-620 colon, 83.6% in the test with MCF7 breast, 101% with HCT-116 colon and 99.6% in the test with KM12 colon.

For the compound `COc1ccc(-c2ccc3c(N4CCOC[C@@H]4C)nc(N4CCOC[C@@H]4C)nc3n2)cc1CO`, the growth was 9% (active) with SR leukemia; 4.83% (active) with RPMI-8226 leukemia; -3.37% (active) in the test with OVCAR-8 ovarian; 7.09% (active) in the test on OVCAR-5 ovarian; -26% (active) in the test on OVCAR-4 ovarian; -33.7% (active) in the test with SK-OV-3 ovarian. Also, the growth was -33.2% (active) in the test on IGROV1 ovarian; 13% in the test on OVCAR-3 ovarian; -1.68% (active) in the test with NCI/ADR-RES ovarian; -35% (active) in the test on T-47D breast; -6.65% (active) in the test with BT-549 breast; -14.1% (active) with MDA-MB-435 melanoma. In addition, the growth was 8.32% (active) in the test with SW-620 colon, 5.12% (active) in the test with MCF7 breast, 10.3% in the test with HCC-2998 colon and 13.1% in the test on KM12 colon.

On to `Cc1csc(-c2nnc(Nc3ccc(Oc4ncccc4-c4ccnc(N)n4)cc3)c3ccccc23)c1`, for which the growth in the test with SR leukemia was 3.4% (active); in the test with RPMI-8226 leukemia it was 51.8%; with OVCAR-8 ovarian it was 31%; in the test with OVCAR-5 ovarian, 51.5%; in the test with OVCAR-4 ovarian, 60.3%; in the test with SK-OV-3 ovarian, 53%. Also, the growth is 24.5% with IGROV1 ovarian; 56% in the test with OVCAR-3 ovarian; 50% in the test on NCI/ADR-RES ovarian; 30.5% with T-47D breast; 60.4% in the test with BT-549 breast; 31.9% in the test on MDA-MB-435 melanoma. Besides, the growth was 20.3% in the test with SW-620 colon, 12% with MCF7 breast, 36.1% in the test on HCC-2998 colon and 19.2% with KM12 colon.

On to `C=CC(=O)Nc1cccc(Oc2nc(Nc3ccc(N4CCN(C)CC4)cc3)nc3ccsc23)c1`, for which the growth in the test on SR leukemia was -23.5% (active); in the test with RPMI-8226 leukemia, -29.8% (active); with OVCAR-8 ovarian, -38.8% (active); in the test on OVCAR-5 ovarian it was 8.45% (active); in the test on OVCAR-4 ovarian it was -63.6% (active); in the test with SK-OV-3 ovarian, -2.6% (active). The growth was -69.9% (active) with IGROV1 ovarian; -80.7% (active) in the test with OVCAR-3 ovarian; -3.05% (active) in the test on NCI/ADR-RES ovarian; -51% (active) in the test with T-47D breast; -37.5% (active) in the test on BT-549 breast; -93.3% (active) in the test on MDA-MB-435 melanoma. Moreover, the growth is -62.2% (active) in the test with SW-620 colon, -60.9% (active) in the test with MCF7 breast, -89.2% (active) in the test with HCT-116 colon and -79.1% (active) in the test with KM12 colon.

Consider `C[C@@H](Oc1cc(C(=O)Nc2ccc(C(=O)N3CCN(C)CC3)cc2)nnc1N)c1c(Cl)ccc(F)c1Cl`, for which the growth in the test with SR leukemia is 0.634% (active); with RPMI-8226 leukemia, 36.7%; in the test with OVCAR-8 ovarian it was 63.1%; in the test on OVCAR-5 ovarian, 75.3%; with OVCAR-4 ovarian, 78.2%; in the test on SK-OV-3 ovarian, 66.9%. Further, the growth in the test on IGROV1 ovarian was 86%; in the test with OVCAR-3 ovarian it was 91.6%; in the test with NCI/ADR-RES ovarian, 76.5%; with T-47D breast it was 59.4%; in the test with BT-549 breast, 71.7%; with MDA-MB-435 melanoma, 68.8%. Also, the growth with SW-620 colon is 98.1%; with MCF7 breast, 47.1%; in the test with HCT-116 colon, 49.4%; with KM12 colon, 23%.
